Data taken from PubChem BioAssay (NCATS).
Values without a mark were called inactive. The call rests on the fitted dose curve; in most records, active means well fitted curve in the direction sought with a large enough effect; inconclusive means small, poorly fitted or top-dose-only effect, or another doubt; inactive means no such curve, though single readings can be large or run the other way.

experiment: Cellular Toxicity (caspase-3) BJ (AID 658); conditions: BJ fibroblasts, luminescence, normalized: DMSO 0%, staurosporine 100%; series mostly up to 91.7 µM; caspase-3 activation: at the top concentration;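 further: cells exposed to compound for 16 hours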
In short: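 Luminescent aminoluciferin-substrate cleavage reports caspase 3/7 activity in normal human BJ fibroblasts after 16 hr compound exposure at 37 °C. Normalized to DMSO (basal) and 10 uM staurosporine (100%); AC50 from Hill fit of concentration-response.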

**Q.** With Cc1cc(C)c(N)cc1C as the compound, how does the “caspase-3 activation” value read?
**A.** The value was -1.4%.

**Q.** With Cc1cccc2ccccc12 as the compound, how does the “caspase-3 activation” value read?
**A.** The value was 2.56%.

**Q.** For CCOc1cc(OCC)c(C(C)=O)cc1OCC, which “caspase-3 activation” value is on record?
**A.** The value was -1.44%.

**Q.** For C=CCOC(=O)COCCC(C)C, which “caspase-3 activation” value is on record?
**A.** Its value is -0.276%.

**Q.** For ICCc1ccccc1, which “caspase-3 activation” value is on record?
**A.** The value was -1.27%.

**Q.** With Cc1ccccc1C(N)=O as the compound, how does the “caspase-3 activation” value read?
**A.** Its value is 0.187%.

**Q.** For ClCCl, which “caspase-3 activation” value is on record?
**A.** Its value is -0.453%.

**Q.** For CCOc1ccc(NC(C)=O)cc1N, which “caspase-3 activation” value is on record?
**A.** The value was 0.582%.

**Q.** With Nc1ccc(F)cc1F as the compound, how does the “caspase-3 activation” value read?
**A.** The value was -0.564%.

**Q.** Which “caspase-3 activation” value does the source give for CC(=O)c1ccc([N+](=O)[O-])cc1 here?
**A.** Its value is 0.479%.

**Q.** Which “caspase-3 activation” value does the source give for CCCCN(CCO)CCCC here?
**A.** The value was -1.34%.

**Q.** For Nc1nc(CC(=O)O)cs1, which “caspase-3 activation” value is on record?
**A.** The value was -0.709%.

**Q.** Which “caspase-3 activation” value does the source give for O=[N+]([O-])c1cc(C(F)(F)F)ccc1Cl here?
**A.** The value was -1.1%.

**Q.** With CC(C)=CCl as the compound, how does the “caspase-3 activation” value read?
**A.** The value was -0.119%.

**Q.** With O=Cc1ccc(Cl)cc1 as the compound, how does the “caspase-3 activation” value read?
**A.** Its value is 0.505%.

**Q.** With NC(=O)c1cccc([N+](=O)[O-])c1 as the compound, how does the “caspase-3 activation” value read?
**A.** The value was -0.719%.

**Q.** For C=CCn1c(=O)n(CC=C)c(=O)n(CC=C)c1=O, which “caspase-3 activation” value is on record?
**A.** The value was -0.894%.

**Q.** With Cc1cc(C)cc([N+](=O)[O-])c1 as the compound, how does the “caspase-3 activation” value read?
**A.** The value was 0.387%.

**Q.** With CC(=O)OC(C)C as the compound, how does the “caspase-3 activation” value read?
**A.** The value was 1.04%.

**Q.** Which “caspase-3 activation” value does the source give for CCC(=O)/C=C/C1C(C)=CCCC1(C)C (centres undefined) here?
**A.** The value was -0.504%.

**Q.** For CC(=O)CCc1ccccc1, which “caspase-3 activation” value is on record?
**A.** The value was 1.16%.

**Q.** Which “caspase-3 activation” value does the source give for CCCCOCCOCCOCCCC here?
**A.** Its value is 0.263%.

**Q.** For Cc1cc(C(=O)O)ccc1[N+](=O)[O-], which “caspase-3 activation” value is on record?
**A.** Its value is -2.97%.

**Q.** For O=c1[nH][nH]c(=O)c2cc([N+](=O)[O-])ccc12, which “caspase-3 activation” value is on record?
**A.** Its value is 1.61%.

**Q.** With CC(C)CCOC(=O)/C=C/c1ccccc1 as the compound, how does the “caspase-3 activation” value read?
**A.** Its value is 2.3%.

**Q.** For NC(=O)CCCCC(N)=O, which “caspase-3 activation” value is on record?
**A.** The value was -0.618%.

**Q.** Which “caspase-3 activation” value does the source give for ON=C1CCCCC1 here?
**A.** The value was 1.05%.

**Q.** Which “caspase-3 activation” value does the source give for CC(=O)Nc1ccccc1C here?
**A.** Its value is 2.44%.

**Q.** Which “caspase-3 activation” value does the source give for Cc1ccc2cccnc2c1 here?
**A.** Its value is -0.766%.

**Q.** Which “caspase-3 activation” value does the source give for CCOc1cccc(N)c1 here?
**A.** The value was -0.862%.

experiment: Cellular Toxicity (caspase-3) MRC-5 (AID 659); conditions: MRC-5 cells, luminescence, normalized: DMSO 0%, 10 µM staurosporine 100%; series mostly up to 91.7 µM; caspase-3 activation: at the top concentration;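 further: cells exposed to compound for 16 h at 37 °C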
In short: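 Luminescence from caspase-cleaved aminoluciferin substrate (Caspase-Glo 3/7, 1 hr RT) reports caspase 3/7 activity in MRC-5 lung fibroblasts after 16 hr compound exposure. Normalized to DMSO basal and 10 uM staurosporine as 100%; AC50 from Hill fits.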

**Q.** With Cc1cc(C)c(N)cc1C as the compound, how does the “caspase-3 activation” value read?
**A.** Its value is 0.634%.

**Q.** Which “caspase-3 activation” value does the source give for Cc1cccc2ccccc12 here?
**A.** The value was 1.26%.

**Q.** With C=C(C)C(=O)OCC(C)C as the compound, how does the “caspase-3 activation” value read?
**A.** The value was 0.465%.

**Q.** With O=Cc1ccc(C(=O)O)cc1 as the compound, how does the “caspase-3 activation” value read?
**A.** Its value is 1.05%.

**Q.** For CCOc1cc(OCC)c(C(C)=O)cc1OCC, which “caspase-3 activation” value is on record?
**A.** Its value is -0.446%.

**Q.** For CCCCC(CC)CNCC(CC)CCCC (centres undefined), which “caspase-3 activation” value is on record?
**A.** Its value is -1.43%.

**Q.** With C=CCOC(=O)COCCC(C)C as the compound, how does the “caspase-3 activation” value read?
**A.** Its value is 1.52%.

**Q.** Which “caspase-3 activation” value does the source give for ICCc1ccccc1 here?
**A.** Its value is -3.04%.

**Q.** With Cc1ccccc1C(N)=O as the compound, how does the “caspase-3 activation” value read?
**A.** Its value is 2.56%.

**Q.** Which “caspase-3 activation” value does the source give for CNC(=O)c1ccccc1 here?
**A.** The value was 0.578%.

**Q.** With ClCCl as the compound, how does the “caspase-3 activation” value read?
**A.** The value was 2.87%.

**Q.** For CCOc1ccc(NC(C)=O)cc1N, which “caspase-3 activation” value is on record?
**A.** Its value is -0.511%.

**Q.** With Nc1ccc(F)cc1F as the compound, how does the “caspase-3 activation” value read?
**A.** Its value is 0.753%.

**Q.** With CC(=O)c1ccc([N+](=O)[O-])cc1 as the compound, how does the “caspase-3 activation” value read?
**A.** Its value is 2.05%.

**Q.** Which “caspase-3 activation” value does the source give for CCCCN(CCO)CCCC here?
**A.** The value was -0.905%.

**Q.** With BrC(Br)C(Br)Br as the compound, how does the “caspase-3 activation” value read?
**A.** Its value is 0.697%.

**Q.** Which “caspase-3 activation” value does the source give for Nc1nc(CC(=O)O)cs1 here?
**A.** Its value is 0.135%.

**Q.** For O=[N+]([O-])c1cc(C(F)(F)F)ccc1Cl, which “caspase-3 activation” value is on record?
**A.** The value was 0.318%.

**Q.** With Cc1ccc(C(C)(C)C)cc1 as the compound, how does the “caspase-3 activation” value read?
**A.** The value was -2.12%.

**Q.** Which “caspase-3 activation” value does the source give for CC(C)=CCl here?
**A.** Its value is 0.671%.

**Q.** Which “caspase-3 activation” value does the source give for O=Cc1ccc(Cl)cc1 here?
**A.** Its value is -2.83%.

**Q.** With NC(=O)c1cccc([N+](=O)[O-])c1 as the compound, how does the “caspase-3 activation” value read?
**A.** The value was 2.47%.

**Q.** Which “caspase-3 activation” value does the source give for C=CCn1c(=O)n(CC=C)c(=O)n(CC=C)c1=O here?
**A.** The value was -1.97%.

**Q.** With Cc1cc(C)cc([N+](=O)[O-])c1 as the compound, how does the “caspase-3 activation” value read?
**A.** The value was 1.59%.

**Q.** With CC(=O)OC(C)C as the compound, how does the “caspase-3 activation” value read?
**A.** The value was 0.848%.

**Q.** Which “caspase-3 activation” value does the source give for CCC(=O)/C=C/C1C(C)=CCCC1(C)C (centres undefined) here?
**A.** Its value is 0.0281%.

**Q.** With CC(=O)CCc1ccccc1 as the compound, how does the “caspase-3 activation” value read?
**A.** The value was 0.869%.

**Q.** With CCCCOCCOCCOCCCC as the compound, how does the “caspase-3 activation” value read?
**A.** The value was -1.01%.

**Q.** Which “caspase-3 activation” value does the source give for Cc1cc(C(=O)O)ccc1[N+](=O)[O-] here?
**A.** The value was 0.0923%.

**Q.** With Cc1cccc(C)c1O as the compound, how does the “caspase-3 activation” value read?
**A.** The value was 2.15%.

**Q.** For O=c1[nH][nH]c(=O)c2cc([N+](=O)[O-])ccc12, which “caspase-3 activation” value is on record?
**A.** The value was -0.0571%.

**Q.** Which “caspase-3 activation” value does the source give for CC(C)CCOC(=O)/C=C/c1ccccc1 here?
**A.** Its value is 1.06%.

**Q.** Which “caspase-3 activation” value does the source give for NC(=O)CCCCC(N)=O here?
**A.** Its value is -1.19%.

**Q.** For ON=C1CCCCC1, which “caspase-3 activation” value is on record?
**A.** Its value is 1.47%.

**Q.** Which “caspase-3 activation” value does the source give for CC(=O)Nc1ccccc1C here?
**A.** Its value is 2.56%.

**Q.** With COC(=O)CS as the compound, how does the “caspase-3 activation” value read?
**A.** Its value is -1.65%.

**Q.** For Cc1ccc2cccnc2c1, which “caspase-3 activation” value is on record?
**A.** The value was 0.258%.

**Q.** For Cc1cccc([N+](=O)[O-])c1C(=O)O, which “caspase-3 activation” value is on record?
**A.** Its value is -2.15%.

**Q.** For CCOc1cccc(N)c1, which “caspase-3 activation” value is on record?
**A.** Its value is 2.09%.
